BAZ2B inh = inhibitors of human BAZ2B bromodomain; AID 504333; Potency, µM (titrated, usually from 114 µM), inactives show top-dose activity change, negative = inhibition, most hits filed as inhibitors; AlphaScreen BAZ2B-H3K14Ac peptide displacement; actives 4.4% (n = 360,000); Q9UIF8; also: potency is read from the fitted curve at half-maximal effect; % is scaled to controls: 0 for no effect and ±100 for the full control effect; nearly all actives have a fitted effect of over 60% in size
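AlphaScreen luminescence quantifies BAZ2B engagement of H3K14Ac peptide; the protein and biotinylated peptide are both at 50 nM final, buffer PBS pH 7.4 with 0.01% Tween-20, all steps at room temperature.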
JMJD2A Tudor = JMJD2A Tudor domain (human) inhibition. O75164. AlphaScreen JMJD2A-Tudor / H3K4me3 peptide binding. Potency, µM (top dose mostly 114 µM), inactives show at the highest dose activity change, negative = inhibition, most hits filed as inhibitors. actives 4.4% (n = 390,000); also: potency is read from the fitted curve at half-maximal effect; % is scaled to controls: 0 for no effect and ±100 for the full control effect; nearly all actives have a fitted effect of over 50% in size
HP1b chromo inh = inhibitors of HP1-beta chromodomain binding to methylated histone tails | P83916 | AlphaScreen HP1-beta / biotin-H3K9me3 peptide binding | Potency, µM (titrated, usually from 114 µM), for the others: at the highest dose activity change, negative = inhibition, usual class: inhibitors | actives 0.56% (n = 390,000) | AID 540317; also: potency is read from the fitted curve at half-maximal effect; nearly all actives have a fitted effect of over 70% in size
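Compound inhibition of the preformed complex between 50 nM HP1-beta and 50 nM biotinylated H3K9me3 peptide was read by AlphaScreen. Buffer was PBS pH 7.4 with 0.01% Tween-20. Incubations ran 30 min at room temperature, with 10 ug/mL donor/acceptor beads.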
JMJD2E inh = inhibitors of human JMJD2E histone demethylase; B2RXH2; actives 1.6% (n = 230,000); AID 2147; Potency, µM (series often up to 57.1 µM), without a hit: at the top dose activity change, negative = inhibition, actives largely listed as inhibitors; JMJD2E catalytic domain, FDH-coupled NADH fluorescence (FDH is formaldehyde dehydrogenase); active = well fitted inhibition curve with a large enough effect, not every such curve was filed as active; inconclusive = small, poorly fitted or top-dose-only effect, or another doubt; inactive = no such curve, though single readings can be large or run the other way;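 also: potency is read from the fitted curve at half-maximal effect; 0% = wells with enzyme and -100% = buffer wells without enzyme; nearly all actives have a fitted effect of over 50% in size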
PI5P4Ka inh = PI5P4K alpha (human) kinase inhibition. PI5P4Kalpha enzyme, ADP-Glo luminescence, 60 min; hits give low values. max response, %. P48426. actives 1.2% (n = 330,000). AID 652105; active = max response of -50% or lower; inconclusive = between -30% and -50%; inactive = -30% or higher; also: value at the top dose of about 77 µM; % is scaled to controls: 0 for no effect and ±100 for the full control effect
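Luminescence from ADP-Glo served as readout of PI5P4Kalpha activity in a qHTS format. Reaction: enzyme, substrate, compound, ATP at 5 microM final, 60 min at RT.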
L3MBTL1 inh = blocks human L3MBTL1. actives 0.66% (n = 230,000). AlphaScreen L3MBTL1–H3K9me1 peptide binding. Potency, µM (titrated, usually from 57.1 µM), without a hit: top-dose activity, negative = inhibition, most hits filed as inhibitors. Q9Y468; also: potency is read from the fitted curve at half-maximal effect; % is scaled to controls: 0 for no effect and ±100 for the full control effect; nearly all actives have a fitted effect of over 60% in size
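Displacement of a biotinylated histone H3(1-15) peptide monomethylated at Lys9 (75 nM) from L3MBTL1 (50 nM) was measured by AlphaScreen after a 30 min room-temperature compound incubation; cefsulodin titration served as intraplate control.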
* marks the source's active call; other numbers are inactive results; [ ] = dose if it differs, or a comment. Sampled rows, rich in hits. Any-hit rate of the full collection: about 5.7%. Unless noted, calls follow the shape of the dose curve; as a rule, active = well fitted inhibition curve with a large enough effect; inconclusive = small, poorly fitted or top-dose-only effect; inactive = no such curve, though single readings can be large or run the other way.

For O=c1[nH]c(Nc2ccc(F)cc2)cc2ccccc12 the results were BAZ2B inh -10%, JMJD2A Tudor -14%, HP1b chromo inh 10% and JMJD2E inh inconclusive.
`Cc1cc(NC(=O)CCC(=O)N(CC(=O)NCC2CCCO2)c2ccc(C)c(C)c2)no1` (centres undefined) gave BAZ2B inh 5%, JMJD2A Tudor 1%, HP1b chromo inh 34% and PI5P4Ka inh 11.
Screening O=c1[nH]cnc2ncc(-c3ccc(O)cc3)nc12 returned JMJD2A Tudor 79µM*, HP1b chromo inh 22% and PI5P4Ka inh inconclusive.
c1ccc(CNc2ccc(N3CCOCC3)cc2)cc1 was read as JMJD2A Tudor 45µM*, HP1b chromo inh inconclusive and L3MBTL1 inh inconclusive.
CCOC(=O)C1=C(N)n2c(s/c(=C\c3cccnc3)c2=O)=C(C#N)C1c1cccnc1 (centres undefined) was read as JMJD2A Tudor -20%[11.4 µM], HP1b chromo inh 53% and PI5P4Ka inh 0.
For CN(C(=O)/C=C/c1ccc([N+](=O)[O-])s1)c1ccccc1 the results were BAZ2B inh 40µM*, JMJD2A Tudor inconclusive, HP1b chromo inh -14%, JMJD2E inh -7%, PI5P4Ka inh 0 and L3MBTL1 inh -25%.
`CCCCNc1nc(C)nc2c1nc(C)n2CCC` gave JMJD2E inh 3%.
Cn1c(SCC(=O)c2cc(Cl)c(Cl)s2)nnc1-c1ccco1 was read as BAZ2B inh -32%, JMJD2A Tudor inconclusive, HP1b chromo inh -5%, JMJD2E inh -5%, PI5P4Ka inh -24 and L3MBTL1 inh -14%.
Brc1ccc(NC(c2ccccc2)c2ccncc2)cc1 (centres undefined) was read as BAZ2B inh 71µM*, JMJD2A Tudor 56µM*, HP1b chromo inh 17% and PI5P4Ka inh -4.
`CC1=C(C#N)C(c2ccccc2)C2=C(N1)c1ccccc1C2=O` (centres undefined) gave BAZ2B inh 32µM*, JMJD2A Tudor 22µM*, HP1b chromo inh inconclusive, JMJD2E inh 1%, PI5P4Ka inh -8 and L3MBTL1 inh -9%.
Screening Cc1cc(C)c2c(c1)NC(C(=O)O)C1CC=CC21 (centres undefined) returned BAZ2B inh 11µM*, JMJD2A Tudor 13µM*, HP1b chromo inh 20µM*, PI5P4Ka inh -79* and L3MBTL1 inh 5µM*.
`Cc1ccc2nc(C3CCCCC3)c(Cc3ccsc3)n2c1` gave PI5P4Ka inh 1.
`Cc1ccc(C)c(N(CC(=O)Nc2ccccc2C(=O)NCc2ccco2)S(=O)(=O)c2ccccc2)c1` gave BAZ2B inh -7%, JMJD2A Tudor -30%, HP1b chromo inh 4%, JMJD2E inh 4µM*, PI5P4Ka inh 9 and L3MBTL1 inh inconclusive.
Screening COc1cccc(C2C=C(c3ccc(Br)s3)Nc3ncnn32)c1OC (centres undefined) returned BAZ2B inh inconclusive, JMJD2A Tudor -24%, HP1b chromo inh 26%, JMJD2E inh inconclusive, PI5P4Ka inh -9 and L3MBTL1 inh -12%.
`COc1ccc(CNC(=O)CN(C)c2nn3c(=O)cc(C)nc3s2)cc1` gave BAZ2B inh 4%, JMJD2A Tudor -12% and HP1b chromo inh 15%.
For Cc1nn(-c2ccccc2)c(N)c1N=O the results were BAZ2B inh -15%, JMJD2A Tudor -14%, HP1b chromo inh 27%, JMJD2E inh 1%, PI5P4Ka inh 3 and L3MBTL1 inh -1%.
